Bioassay records: PubChem BioAssay, National Center for Advancing Translational Sciences (NCATS)
D1 potentiator – human D1 dopamine receptor positive modulation. HEK293 TREx D1 cells, calcium flux, dopamine EC20 potentiation. AID 504651. potentiation, % at 10 µM. P21728. 0.036% of 360,000 active; in the data active = potentiation above about 30%; note: 0% is about no effect
TRHR agonist – activates the human TRH receptor | P34981 | TRHR cells, calcium flux fluo-8, FDSS agonist mode | activation, % at 2 µM | 0.18% of 360,000 active; note: 0% is about no effect
Target sequence (P34981 whole entry, looked up): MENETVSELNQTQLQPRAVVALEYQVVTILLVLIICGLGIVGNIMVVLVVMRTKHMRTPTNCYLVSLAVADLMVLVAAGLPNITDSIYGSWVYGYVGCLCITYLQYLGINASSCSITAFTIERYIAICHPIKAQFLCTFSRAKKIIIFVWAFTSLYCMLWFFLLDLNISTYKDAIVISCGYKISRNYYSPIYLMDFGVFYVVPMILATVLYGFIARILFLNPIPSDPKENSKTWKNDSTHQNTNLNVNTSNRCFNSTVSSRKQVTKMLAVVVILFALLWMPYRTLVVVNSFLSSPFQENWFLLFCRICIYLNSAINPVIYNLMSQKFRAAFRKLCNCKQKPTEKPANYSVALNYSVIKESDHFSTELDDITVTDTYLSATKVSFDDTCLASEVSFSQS
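TRHR-expressing cells, plated overnight in medium with 10% serum, were loaded with fluo-8 calcium dye at room temperature. After a 10 s baseline, library compound was pin-added and calcium release was recorded kinetically (ex 480/em 530) as agonist response.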
USP1 inh – blocks the human USP1/UAF1 deubiquitinase complex. Potency, µM (series often up to 57.1 µM), for inactives: at the top dose activity change, negative = inhibition, most hits filed as inhibitors. AID 743255. 0.23% of 390,000 active. recombinant USP1/UAF1, Ub-Rhodamine cleavage fluorescence; active = well fitted inhibition curve with a large enough effect; inconclusive = small, poorly fitted or top-dose-only effect; inactive = no such curve, though single readings can be large or run the other way; note: potency is the fitted concentration of half-maximal effect; % is set by controls: 0 for no effect and ±100 for the full control effect; nearly all actives have a fitted effect of over 60% in size
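1 nM enzyme complex + cpd, 15 min RT; start with Ub-Rho 150nM final; kinetic fluorescence ex 480/em 540, 6 reads q60 s. Buffer 50mM HEPES pH 7.8, 0.5mM EDTA, 0.1 mg/ml BSA, 1mM TCEP, 0.01% Tween-20.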
D1 antag – antagonists of human D1 dopamine receptor. P21728. HEK293 TREx D1 cells, calcium flux, dopamine EC80; hits give low values. activity change, negative = inhibition, % at 10 µM. 3.2% of 360,000 active; in the data active = activity change below about -30%; note: % is set by controls: 0 for no effect and ±100 for the full control effect
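Using tetracycline-induced force-coupled D1 Hek293 cells and a calcium dye, signals were followed for 180 s after compound, then for 180 s after EC80 dopamine, to detect inhibitors.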
TRHR enhancer – TRH receptor (human) allosteric enhancement. P34981. 0.66% of 360,000 active. enhancement, % at 2 µM. AID 493056. TRHR cells, fluo-8 calcium fluorescence, EC20 TRH enhancement; in the data active = enhancement above about 30%; note: 0% is about no effect
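TRHR-expressing cells loaded with fluo-8 calcium dye were read kinetically (ex 480/em 530) during compound addition, then stimulated with an EC20 of TRH (10 nM final). Enhancement of the Gq-mediated intracellular calcium response was scored.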
D1 ag – activates the human D1 dopamine receptor; P21728; HEK293 T-REx D1 cells, calcium flux, agonist mode; activation, % at 2 µM; 1% of 360,000 active; AID 504660; note: 0% is about no effect
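Agonism was scored from calcium flux recorded over 180 s (1 read/s) after pintool compound addition, following a 10-cycle baseline. Cells were inducible force-coupled HEK293 TREx D1, plated overnight at 30 C and loaded with no-wash calcium dye.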
* hit, by the source's call; ! = not active in a repeat. In the library only some 4.4% were active in any assay of this set; here they are far more common. Cut-off read from the data, not from the text of the source, unless noted: active = activation above about 30%; inactive = the rest.

For O=C(NCCc1csc(-c2cccnc2)n1)c1cccc2ccccc12 the results were D1 potentiator 0.3, TRHR agonist -0.2, USP1 inh -20.6%, D1 antag -20.4, TRHR enhancer -0.2 and D1 ag -0.1.
Screening N=c1c2c(-c3ccccc3)c(-c3ccccc3)n(Cc3ccco3)c2ncn1Cc1ccco1 returned D1 potentiator -3.4, TRHR agonist 5.7, USP1 inh -12.3%, D1 antag 4.6, TRHR enhancer -0.7 and D1 ag 38.3*.
Screening Cc1ccc2c(c1)C(c1ccccc1)N(C(=O)COc1ccc(Cl)cc1Cl)CC(=O)N2 (configuration not stated) returned D1 potentiator 2.1, TRHR agonist 0.4, USP1 inh -27.4%, D1 antag 7.4, TRHR enhancer 5.8 and D1 ag 7.7.
`COc1ccc(Br)cc1CNC(=O)C1CCN(S(=O)(=O)N2CCCCC2)CC1` gave D1 potentiator -2.0, TRHR agonist 0.8, USP1 inh 9.3%, D1 antag -29.9, TRHR enhancer -7.2 and D1 ag -1.3.
Screening CC1Cc2ccccc2N1S(=O)(=O)c1cccc(C(=O)NCc2ccncc2)c1 (configuration not stated) returned TRHR agonist -0.6, USP1 inh -19.2%, D1 antag -54.1*, TRHR enhancer 2.1 and D1 ag 14.2.
`O=[N+]([O-])c1ccc(N2CCCCCC2)c([N+](=O)[O-])c1` gave D1 potentiator -12.0, TRHR agonist 0.4, USP1 inh -7.6%, D1 antag -52.7*, TRHR enhancer 15.4 and D1 ag 2.1.
For O=C(COC(=O)c1n[nH]c2ccccc12)Nc1cccc(S(=O)(=O)N2CCOCC2)c1 the results were D1 potentiator -8.9, TRHR agonist 0.3, USP1 inh -17.4%, D1 antag -30.5*, TRHR enhancer 1.9 and D1 ag 4.2.
For CCOc1ccc(NC(=O)CC(NC(C)=O)c2ccccc2)cc1S(=O)(=O)N1CCCC1 (configuration not stated) the results were D1 potentiator -1.8, TRHR agonist 0.3, USP1 inh -11.9%, D1 antag 10.8, TRHR enhancer -11.7 and D1 ag 1.5.
O=C(Nc1ccc(C(=O)NCCCN2CCCCC2)cc1)C1=CSCCO1 was read as D1 potentiator -3.1, TRHR agonist 1.1, USP1 inh -21.5%, D1 antag 12.8, TRHR enhancer -5.0 and D1 ag 2.4.
Screening COc1ccc(Nc2nc(N)c([N+](=O)[O-])c(N3CCCC3)n2)cc1 returned D1 potentiator -6.0, TRHR agonist -0.4, USP1 inh -21.1%, D1 antag 8.1, TRHR enhancer 3.4 and D1 ag 3.8.
Cc1ccc(NC(=O)c2ccccc2NS(=O)(=O)c2ccc(Cl)s2)cc1 was read as D1 potentiator -0.4, TRHR agonist 3.7, USP1 inh -18.9%, D1 antag -44.4*, TRHR enhancer -3.6 and D1 ag 26.1.
`COc1ccc(CCN(C)C(=S)NC(=O)c2ccc(F)cc2Cl)cc1OC` gave D1 potentiator -2.5, TRHR agonist 0.1, USP1 inh -18.2%, D1 antag -56.1*, TRHR enhancer -5.1 and D1 ag 4.3.
COc1cc2c(cc1OC)C(COc1ccccc1OC)N(C(C)=O)CC2 (configuration not stated) was read as D1 potentiator -5.1, TRHR agonist 0.6, USP1 inh -21.0%, D1 antag -48.5*, TRHR enhancer -1.1 and D1 ag 2.7.
Screening O=C(O)c1ccc(NS(=O)(=O)c2ccc3c(c2)OCCO3)cc1 returned TRHR agonist 0.7, USP1 inh -13.1%, D1 antag -7.3, TRHR enhancer 8.7 and D1 ag 0.7.
Screening O=[N+]([O-])c1cccnc1N1CCN(Cc2ccc3c(c2)OCO3)CC1 returned D1 potentiator -11.1, TRHR agonist -1.2, USP1 inh -24.1%, D1 antag -36.6*, TRHR enhancer 1.7 and D1 ag 4.1.
O=C(COC(=O)CCc1ccc(S(=O)(=O)N2CCOCC2)cc1)Nc1ccc(Cl)cn1 was read as D1 potentiator -8.1, TRHR agonist 0.3, USP1 inh -20.0%, D1 antag -8.1, TRHR enhancer -5.0 and D1 ag 35.8*!.
Screening CCCCn1c2nc3ccccc3nc2c2c(=O)n(CCC(C)C)cnc21 returned D1 potentiator -3.1, TRHR agonist -0.2, USP1 inh -14.8%, D1 antag -42.1*, TRHR enhancer 2.4 and D1 ag 2.6.
Screening O=C(Nc1ccccc1N1CCOCC1)c1ccccc1NS(=O)(=O)c1ccc(F)cc1 returned D1 potentiator -7.7, TRHR agonist -0.7, USP1 inh -2.5%, D1 antag -86.9*, TRHR enhancer -0.5 and D1 ag 2.4.
CCN(C(=O)c1cnc2ccc(C)cn2c1=O)c1ccccc1 was read as D1 potentiator -1.1, TRHR agonist -0.3, USP1 inh 8.6%, D1 antag 8.7, TRHR enhancer 2.2 and D1 ag -0.2.
`CC1=C(c2ccc(C)c(C)c2)S(=O)(=O)N=C1N1CCC(C(=O)NCc2ccccc2C)CC1` gave D1 potentiator -7.2, TRHR agonist 0.0, USP1 inh 14.7%, D1 antag -29.9, TRHR enhancer -1.2 and D1 ag 2.3.
For CCOc1ccc(C(=O)Nc2cc(S(=O)(=O)Nc3ccccc3Cl)ccc2N2CCOCC2)cc1 the results were D1 potentiator -2.3, TRHR agonist -1.2, USP1 inh -24.0%, D1 antag -13.8, TRHR enhancer 40.1* and D1 ag 6.1.
`CCOC(=O)c1[nH]cnc1C(=O)Nc1ccc(Cl)cc1` gave D1 potentiator -9.8, TRHR agonist 0.4, USP1 inh -2.7%, D1 antag 0.0, TRHR enhancer 4.8 and D1 ag 0.4.
Cc1cc(Cl)ccc1NS(=O)(=O)c1c(C(=O)N2CCCCCC2)c(C)n(C)c1C was read as D1 potentiator -4.3, TRHR agonist -0.2, USP1 inh -18.9%, D1 antag 4.2, TRHR enhancer 0.3 and D1 ag -0.4.
For CCCCCCCCCCOC(=O)Cn1c(COc2ccccc2C)[n+](C)c2ccccc21 the results were D1 potentiator -4.5, TRHR agonist 1.0, USP1 inh inconclusive, D1 antag 4.5, TRHR enhancer -6.6 and D1 ag 76.2*.
COc1cc2c(cc1OC)C(COc1ccc(C(C)C)cc1)NCC2 (configuration not stated) was read as D1 potentiator -3.6, TRHR agonist 2.8, USP1 inh -10.1%, D1 antag -26.8, TRHR enhancer 10.9 and D1 ag 40.5*.
For CNc1snc(C)c1C(=O)OC(C)C(=O)Nc1cccc(C)c1 (configuration not stated) the results were USP1 inh -1.5%.
